Data from PubChem BioAssay (Tox21).
Values joined by “and” are separate entries in the source; they are usually repeats but may differ in a detail not shown here. Equal values may be shown once. Inconclusive results are not listed. Where a call stands in place of a potency, no number is given. Some structures have more than one record in an assay (separate samples or runs), and their calls can disagree. Active and inactive are the calls of the source. Unless noted, the call rests on the fitted dose curve; in most records, active means well fitted curve in the direction sought with a large enough effect in the repeat runs; inconclusive means weak or mixed curves; inactive means no such curve, though single readings can be large; an effect the other way counts as inactive or inconclusive.

Tests used:
[1] = target: Luciferin 4-monooxygenase (Photinus pyralis) (UniProt P08659); test: qHTS assay to identify small molecule inhibitors of firefly luciferase (AID 1224835); further: nearly all actives have a fitted effect of over 25% in size; further: potency means the concentration at half of the fitted maximal effect
In short: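 Inhibition of purified Photinus luciferase is measured by luminescence. Substrate levels (D-luciferin, ATP) sit at their KM values. Each compound is tested in a concentration series.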

[2] = qHTS assay to identify small molecule agonists of the constitutive androstane receptor (CAR) signaling pathway - cell viability counter screen (AID 1224836); further: nearly all actives have a fitted effect of over 45% in size
In short: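 Viability read-out: CellTiter-Fluor fluorescence after 23 h compound exposure at 37 C/5% CO2 in double-stable HepG2-CYP2B6-hCAR cells, with PK11195 present at 0.75 uM final; compounds tested in 15-point titration.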

[3] = qHTS assay to identify small molecule antagonists of the constitutive androstane receptor (CAR) signaling pathway - cell viability counter screen (AID 1224837); further: nearly all actives have a fitted effect of over 45% in size
In short: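 CITCO at 50 nM final was added alongside compounds (15 concentrations) to double-stable hCAR/CYP2B6-2.2kb HepG2 cells. Following 23 hr at 37 C, cell viability was quantified by CellTiter-Fluor fluorescence intensity.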

[4] = qHTS assay to identify small molecule antagonists of the estrogen related receptor signaling pathway with the pleiotropic PPARgamma coactivator (PGC) from Tox21 10K library - cell viability counter screen (AID 1224840; active means well fitted cell-killing curve with a large enough effect in the repeat runs, not every such curve was filed as active; further: nearly all actives have a fitted effect of over 40% in size)
In short: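 Readout: fluorescence intensity from CellTiter-Fluor after 30 min at 37 C/5% CO2. Preceded by 17.5 h treatment of PGC/ERR cells with DMSO-dissolved compounds, added 6 h post-seeding.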

[5] = target: Thyrotropin receptor (Homo sapiens) (UniProt P16473); test: qHTS assay to identify small molecule agonists of the thyroid stimulating hormone receptor (TSHR) signaling pathway (AID 1224843; calls by dose curve; further: nearly all actives have a fitted effect of over 45% in size; further: potency means the concentration at half of the fitted maximal effect)
In short: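 A cell-based cAMP HTRF format was run in TSHR-transfected HEK293 cells, 800 per well. Treatment: 30 min, room temperature. Detection: 1 h with labelled cAMP and anti-cAMP cryptate. Concentration-response over 15 points, three replicates.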

[6] = qHTS assay to identify small molecule agonists of H2AX (AID 1224845; active means well fitted activation curve with a large enough effect in the signal ratio in the repeat runs, not every such curve was filed as active; the % refers to the signal ratio)
In short: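 Phospho-H2AX Ser139 measured by HTRF (ex 320 nm; em 665 and 620 nm) after 24 hr antibody incubation. Compounds, 15 concentrations, 0.76% DMSO, were applied to CHO-K1 cells for 3hr at 37C before lysis.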

[7] = qHTS assay to identify small molecule agonists of the hypoxia (HIF-1) signaling pathway (AID 1224846; active means well fitted activation curve with a large enough effect in the signal ratio in the repeat runs, not every such curve was filed as active; the % refers to the signal ratio)
In short: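 ME-180 HRE-bla reporter cells; compounds in DMSO, 17 h at 37C; read-out beta-lactamase via CCF4-AM FRET.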

[8] = qHTS assay to identify small molecule agonists of H2AX - cell viability counter screen (AID 1224847; calls by dose curve;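 further: wild-type CHO-K1 cells; top concentration of the series differs between compounds; nearly all actives have a fitted effect of over 30% in size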)
In short: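 CHO-K1 wt, 1000 cells/well, o/n 37C; cpds 15 conc, 3 h 37C, 0.76% DMSO; CellTiter-Glo, 30 min RT, luminescence.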

[9] = qHTS RealTime-Glo MT Cell Viability Assay in HepG2 cells - 24 hour (AID 1224867); further: nearly all actives have a fitted effect of over 50% in size
In short: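 Luminescence read-out: viable HepG2 cells reduce a prosubstrate to a NanoLuc substrate, giving a signal proportional to live cell number. Reads taken at 0, 8, 16, 24, 32 and 40 h of compound exposure at 37 C.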

[10] = A CellTox Green Cytotoxicity Assay to monitor cytotoxicity in HEK293 cells - 0 hour (AID 1224869); further: nearly all actives have a fitted effect of over 50% in size
In short: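 Real-time, in one plate: 600 HEK293 cells/well with dead-cell DNA dye, pinned compound after 5 h, 37 C incubation over 40 h; viable cells give no appreciable fluorescence.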

[11] = qHTS RealTime-Glo MT Cell Viability Assay in HepG2 cells - 40 hour (AID 1224870); further: nearly all actives have a fitted effect of over 50% in size
In short: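 Real-time viability: cells seeded at 600 per well together with NanoLuc and cell-permeant prosubstrate, compounds added after 5 h incubation. Luminescence tracked at 0, 8, 16, 24, 32 and 40 h of exposure.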

[12] = target: Nuclear receptor subfamily 1 group I member 3 (Homo sapiens) (UniProt Q14994); test: qHTS assay to identify small molecule antagonists of the constitutive androstane receptor (CAR) signaling pathway (AID 1224838); further: nearly all actives have a fitted effect of over 40% in size; further: potency means the concentration at half of the fitted maximal effect
In short: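 Inhibition of CITCO-driven (50 nM final) CYP2B6 reporter expression is measured in HepG2 cells stably carrying hCAR. Fifteen compound concentrations are applied for 24 h at 37 C, followed by luciferase luminescence.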

[13] = target: Nuclear receptor subfamily 1 group I member 3 (Homo sapiens) (UniProt Q14994); test: qHTS assay to identify small molecule agonists of the constitutive androstane receptor (CAR) signaling pathway (AID 1224839); further: nearly all actives have a fitted effect of over 15% in size
In short: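 Luminescence read-out (ONE-Glo, 30 min, room temperature) from double-stable HepG2-CYP2B6-hCAR cells exposed 24 h to 15-point compound series in presence of 0.75 uM PK11195 final.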

[14] = qHTS assay to identify small molecule antagonists of the estrogen related receptor signaling pathway with the pleiotropic PPARgamma coactivator (PGC) from Tox21 10K library (AID 1224841; call rule not given here; further: actives are mostly falling curves and most rising ones were filed inactive; nearly all actives have a fitted effect of over 50% in size; further: potency means the concentration at half of the fitted maximal effect)
In short: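 One-Glo luminescence, measured after half an hour at room temperature, quantified reporter output of PGC/ERR cells. These had been plated at 2,000 per well, incubated 6 h, dosed with compounds in DMSO, then kept 18 h at 37 C.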

[15] = qHTS assay to identify small molecule agonists of the estrogen related receptor signaling pathway with the pleiotropic PPARgamma coactivator (PGC) from Tox21 10K library (AID 1224842); further: nearly all actives have a fitted effect of over 15% in size
In short: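 Luminescence from One-Glo (30 min, room temperature) measured after PGC/ERR cells had 18 h at 37 C with pinned compound (23 nL in DMSO). Cells had been seeded at 2,000 per well and pre-incubated 6 h.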

[16] = qHTS assay to identify small molecule antagonists of the estrogen related receptor (ERR) signaling pathway from Tox21 library (AID 1224848); further: nearly all actives have a fitted effect of over 50% in size; further: potency means the concentration at half of the fitted maximal effect
In short: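 ERR cell line, 2,000 cells/well. 6 h settle, then compound (DMSO) added; 18 h at 37 C; ONE-Glo luminescence after 30 min RT.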

[17] = qHTS assay to identify small molecule agonists of the estrogen related receptor (ERR) signaling pathway from Tox21 library (AID 1224849; calls by dose curve; further: nearly all actives have a fitted effect of over 15% in size); conditions: ERR reporter cell line, ONE-Glo luciferase, 18 h
In short: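 Luciferase activity in ERR pathway reporter cells served as the agonist readout; exposure lasted 18 h at 37 C, with ONE-Glo detection after 30 min at room temperature.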

[18] = qHTS RealTime-Glo MT Cell Viability Assay in HEK293 cells - 32 hour (AID 1224868)
In short: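 Nonlytic real-time viability readout: viable cells convert prosubstrate to NanoLuc substrate, giving luminescence proportional to live cell number. HEK293, 600 cells/well, compound added after 5 h, continuous culture at 37 C.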

[19] = qHTS assay to identify small molecule agonists of the hypoxia (HIF-1) signaling pathway - cell viability counter screen (AID 1224844; calls by dose curve; further: nearly all actives have a fitted effect of over 50% in size; further: potency means the concentration at half of the fitted maximal effect)
In short: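 In this counter screen, HRE-bla ME-180 cell viability after 17 hrs of compound exposure at 37C was read by CellTiter-Glo luminescence, multiplexed with the beta-lactamase reporter measurement.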

Chain of Luciferin 4-monooxygenase (Photinus pyralis) (P08659 whole entry, looked up): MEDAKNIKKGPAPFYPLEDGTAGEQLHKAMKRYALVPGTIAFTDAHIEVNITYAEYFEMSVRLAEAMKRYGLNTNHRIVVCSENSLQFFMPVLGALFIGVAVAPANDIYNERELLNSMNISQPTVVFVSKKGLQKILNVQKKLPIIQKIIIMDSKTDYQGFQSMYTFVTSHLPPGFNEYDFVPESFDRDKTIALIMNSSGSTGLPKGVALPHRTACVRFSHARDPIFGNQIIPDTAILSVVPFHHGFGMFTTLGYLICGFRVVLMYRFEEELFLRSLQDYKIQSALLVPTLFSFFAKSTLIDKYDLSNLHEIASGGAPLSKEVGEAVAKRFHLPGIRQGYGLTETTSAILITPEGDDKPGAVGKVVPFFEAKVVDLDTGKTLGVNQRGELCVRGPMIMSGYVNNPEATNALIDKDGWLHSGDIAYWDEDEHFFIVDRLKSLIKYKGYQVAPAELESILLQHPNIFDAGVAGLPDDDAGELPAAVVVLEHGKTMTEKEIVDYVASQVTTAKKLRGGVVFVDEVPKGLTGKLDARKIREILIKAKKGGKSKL
Chain of Nuclear receptor subfamily 1 group I member 3 (Homo sapiens) (Q14994 whole entry, looked up): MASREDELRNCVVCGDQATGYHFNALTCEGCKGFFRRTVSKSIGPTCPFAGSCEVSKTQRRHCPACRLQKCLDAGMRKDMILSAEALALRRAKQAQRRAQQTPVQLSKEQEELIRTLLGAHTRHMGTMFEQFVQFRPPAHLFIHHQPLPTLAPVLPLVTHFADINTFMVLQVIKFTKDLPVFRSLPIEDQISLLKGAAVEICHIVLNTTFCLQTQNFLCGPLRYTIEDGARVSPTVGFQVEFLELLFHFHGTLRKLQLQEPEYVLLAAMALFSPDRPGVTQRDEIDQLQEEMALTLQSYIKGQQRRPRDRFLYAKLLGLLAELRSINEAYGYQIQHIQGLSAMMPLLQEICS
Chain of Thyrotropin receptor (Homo sapiens) (P16473 whole entry, looked up): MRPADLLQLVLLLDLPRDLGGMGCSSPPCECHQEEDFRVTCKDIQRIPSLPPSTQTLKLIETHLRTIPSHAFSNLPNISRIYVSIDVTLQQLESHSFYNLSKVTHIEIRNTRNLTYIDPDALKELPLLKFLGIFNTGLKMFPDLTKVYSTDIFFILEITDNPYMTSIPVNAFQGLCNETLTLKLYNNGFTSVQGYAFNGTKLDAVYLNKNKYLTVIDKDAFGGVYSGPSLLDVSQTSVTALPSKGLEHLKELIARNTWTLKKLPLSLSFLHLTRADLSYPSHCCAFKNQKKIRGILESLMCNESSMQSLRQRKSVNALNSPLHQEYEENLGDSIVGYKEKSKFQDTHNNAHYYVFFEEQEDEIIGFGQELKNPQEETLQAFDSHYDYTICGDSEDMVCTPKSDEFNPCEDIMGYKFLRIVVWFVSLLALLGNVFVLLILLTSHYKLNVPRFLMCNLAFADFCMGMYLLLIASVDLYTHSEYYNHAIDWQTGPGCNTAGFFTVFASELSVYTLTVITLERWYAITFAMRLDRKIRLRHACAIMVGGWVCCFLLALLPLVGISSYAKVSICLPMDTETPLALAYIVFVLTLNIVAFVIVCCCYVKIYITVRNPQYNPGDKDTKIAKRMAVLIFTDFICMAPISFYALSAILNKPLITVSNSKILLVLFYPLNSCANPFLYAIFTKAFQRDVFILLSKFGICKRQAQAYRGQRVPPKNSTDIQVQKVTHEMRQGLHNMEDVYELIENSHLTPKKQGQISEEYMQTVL

| Compound | Potency [1] | Potency [2] | Potency [3] | Potency [4] | Potency [5] | Potency [6] | Potency [7] | Potency [8] | Potency [9] | Potency [10] | Potency [11] | Potency [12] | Potency [13] | Potency [14] | Potency [15] | Potency [16] | activity change, positive = activation ([17]; at 92.4 µM (top of the series)) | Potency [18] | activity change, positive = activation ([17]; at 42.5 µM (top of the series)) | Potency [19] |
| --- | --- | --- | --- | --- | --- | --- | --- | --- | --- | --- | --- | --- | --- | --- | --- | --- | --- | --- | --- | --- |
| O=C1Nc2ccccc2C1(c1ccc(O)cc1)c1ccc(O)cc1 | inactive | inactive | inactive | inactive | inactive | inactive | inactive | inactive | inactive | inactive | inactive |  |  |  |  |  |  |  |  |  |
| O=Cc1ccc(Cl)cc1 | inactive | inactive | inactive | inactive | inactive | inactive | inactive |  |  | inactive | inactive | inactive | inactive | inactive | inactive | inactive | -1.47% (inactive) | inactive |  |  |
| COc1cc(C(=S)N2CCOCC2)ccc1O | inactive | inactive | inactive | inactive | inactive | inactive | inactive |  |  | inactive | inactive | inactive | inactive | inactive | inactive | inactive |  |  | -0.619% (inactive) |  |
| Nc1cc(Cl)c(-c2cc(Cl)c(N)cc2Cl)cc1Cl | inactive |  |  |  | inactive |  |  |  |  | inactive | inactive | 13.7 µM (active) and 27.3 µM (active) | inactive |  | inactive | 54.4 µM (active) and 61.1 µM (active) | -76.8% (inactive) and -62.3% (inactive) |  |  | 38.9 µM (active) |
| CC(=O)OCCOCCOCCOC(C)=O | inactive |  | inactive | inactive | 6.77 µM (active) and inactive | inactive | inactive |  |  | inactive | inactive | inactive | inactive |  |  |  |  | inactive |  | inactive |
| CC(C(O)c1ccc(O)cc1)N1CCC(Cc2ccccc2)CC1 (stereo not drawn) | inactive | inactive | inactive | inactive |  | inactive |  | inactive | inactive | inactive | inactive |  |  | inactive | inactive | inactive |  | inactive | -0.85% (inactive) | inactive |
| NC12CC3CC(CC(C3)C1)C2 | inactive | inactive | inactive | inactive |  | inactive |  |  |  | inactive | inactive |  |  |  |  |  |  |  |  | inactive |
| c1cc(C(c2ccc(OCC3CO3)cc2)C(c2ccc(OCC3CO3)cc2)c2ccc(OCC3CO3)cc2)ccc1OCC1CO1 (stereo not drawn) | 16.5 µM (active) |  | inactive | inactive | inactive |  | inactive | inactive | inactive | inactive | inactive | inactive |  | 79.8 µM (active) and inactive | inactive | inactive | -18.6% (inactive) and 0.394% (inactive) | inactive |  | inactive |
